Reference: PMC5540273 (PLoS ONE, 2017)
Values joined by “and” are separate entries in the source; they are usually repeats but may differ in a detail not shown here. Equal entries are not always repeated. Where two headings read alike, the source gives them in different places.

Experiments:
FAK = test system: T1, FAK; conditions: concentration: 1 μM, replicates: in singlicate; n = 1
T1 construct: gene PTK2

FER = conditions: n = 1
FES = conditions: concentration: 1 μM, replicates: in singlicate; n = 1
FGFR1 = conditions: concentration: 1 μM, replicates: in singlicate; n = 1
FGFR2 = conditions: concentration: 1 μM, replicates: in singlicate; n = 1
FGFR3 = conditions: n = 1
FGFR4 = conditions: n = 1
FGR = conditions: n = 1
FLT1 = conditions: n = 1
FLT3-autoinhibited = conditions: concentration: 1 μM, replicates: in singlicate; n = 1
[1] = concentration: 1 μM,replicates: in singlicate, 1 µM
[2] = concentration: 1 μM, replicates: in singlicate
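Also: KINOMEscan kinase panel screen.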

CSc1nn2c(=O)cc(N3CCOCC3)nc2n1Cc1cccc(C(F)(F)F)c1C [GSK2363608]
%Inh (FAK): 0%
%Inh (FER; [1]): 25% and 1%
%Inh (FES): 0%
%Inh (FGFR1): 0%
%Inh (FGFR2): 0%
%Inh (FGFR3; [1]): 17% and 4%
%Inh (FGFR4; [1]): 5% and 14%
%Inh (FGR; [1]): 31% and 32%
%Inh (FLT1; [1]): 26% and 10%
%Inh (FLT3-autoinhibited): 0%

COC(=O)c1c(-c2ccccc2)c2cc(C(=O)O)ccc2c(=O)n1Cc1ccccc1
%Inh (FAK): 0%
%Inh (FER; [2]): 0%
%Inh (FES): 0%
%Inh (FGFR1): 0%
%Inh (FGFR2): 3%
%Inh (FGFR3; [2]): 0%
%Inh (FGFR4; [2]): 0%
%Inh (FGR; [2]): 0%
%Inh (FLT1; [2]): 7%
%Inh (FLT3-autoinhibited): 3%

Cc1ccc(NC(=O)Nc2cc(C(C)(C)C)nn2-c2ccccc2)cc1 [GSK1014915]
%Inh (FAK): 0%
%Inh (FER; [2]): 20%
%Inh (FES): 0%
%Inh (FGFR1): 6%
%Inh (FGFR2): 25%
%Inh (FGFR3; [2]): 16%
%Inh (FGFR4; [2]): 15%
%Inh (FGR; [2]): 18%
%Inh (FLT1; [2]): 33%
%Inh (FLT3-autoinhibited): 38%

CC(=O)Nc1nc2cnc(Nc3cc(NC(=O)c4cccc(CCC#N)c4)ccc3C)nc2s1
%Inh (FAK): 7%
%Inh (FER; [2]): 0%
%Inh (FES): 17%
%Inh (FGFR1): 9%
%Inh (FGFR2): 22%
%Inh (FGFR3; [2]): 17%
%Inh (FGFR4; [2]): 0%
%Inh (FGR; [2]): 21%
%Inh (FLT1; [2]): 30%
%Inh (FLT3-autoinhibited): 5%

Cl.NC(=O)c1cccc(Nc2nccc(Nc3ccc(Oc4cccc(Cl)c4)c(Cl)c3)n2)c1 [GW659008]
%Inh (FAK): 0%
%Inh (FER; [2]): 9%
%Inh (FES): 0%
%Inh (FGFR1): 18%
%Inh (FGFR2): 0%
%Inh (FGFR3; [2]): 0%
%Inh (FGFR4; [2]): 0%
%Inh (FGR; [2]): 52%
%Inh (FLT1; [2]): 36%
%Inh (FLT3-autoinhibited): 0%

COc1cc(Nc2nccc(N3CCC(NC(=O)Nc4cc(C)ccc4C)C3)n2)cc(OC)c1OC (centres unmarked) [GSK1379762]
%Inh (FAK): 0%
%Inh (FER; [2]): 0%
%Inh (FES): 0%
%Inh (FGFR1): 5%
%Inh (FGFR2): 11%
%Inh (FGFR3; [2]): 30%
%Inh (FGFR4; [2]): 0%
%Inh (FGR; [2]): 14%
%Inh (FLT1; [2]): 22%
%Inh (FLT3-autoinhibited): 0%

COc1cc2ncnc(Nc3ccc4nc(-c5ccccc5)[nH]c4c3)c2cc1OC.Cl [GW282450]
%Inh (FAK): 0%
%Inh (FER; [2]): 42%
%Inh (FES): 6%
%Inh (FGFR1): 10%
%Inh (FGFR2): 0%
%Inh (FGFR3; [2]): 0%
%Inh (FGFR4; [2]): 14%
%Inh (FGR; [2]): 14%
%Inh (FLT1; [2]): 38%
%Inh (FLT3-autoinhibited): 0%

Cn1ccc2ncnc(Oc3ccc(NC(=O)Nc4ccccc4)cc3)c21
%Inh (FAK): 8%
%Inh (FER; [2]): 16%
%Inh (FES): 5%
%Inh (FGFR1): 14%
%Inh (FGFR2): 0%
%Inh (FGFR3; [2]): 0%
%Inh (FGFR4; [2]): 11%
%Inh (FGR; [2]): 0%
%Inh (FLT1; [2]): 89%
%Inh (FLT3-autoinhibited): 48%
